This is a sample that favours compounds with a hit; in the whole collection about 19% have one here.
HT1080 IDH1KD tx: kills HT-1080 cells with IDH1 knockdown; HT-1080 IDH1 knockdown viability, ATP luminescence, 48 h; AID 686971; Potency, µM (top dose mostly 46.1 µM), actives largely listed as cytotoxic; actives 2% (n = 360,000)
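Cytotoxicity counter-line: IDH1KD HT-1080, 48 h, CellTiter-Glo. Curves classed by r2, magnitude and activity.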
HT1080NT lethal: kills 2HG-producing HT-1080-NT fibrosarcoma cells. HT-1080-NT fibrosarcoma viability, CellTiter-Glo ATP luminescence, 48 h. Potency, µM (titrated, usually from 46.1 µM), most hits filed as cytotoxic. actives 1.6% (n = 360,000). AID 686970;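 further: NT is the 2HG producing partner of a matched IDH1 knockdown line; nearly all actives have a fitted effect of over 55% in size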
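Viability by CellTiter-Glo luminescence after 48 h compound exposure at 37C of HT-1080-NT cells (750/well, RPMI, 5% FBS). % activity scaled between DMSO wells and medium-only wells, then curve-fitted and categorized by curve class.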
DT40 TDP1 no CPT: qHTS for Inhibitors of human tyrosyl-DNA phosphodiesterase 1 (TDP1): qHTS in cells in absence of CPT | DT40 Tdp1-/- hTDP1 cells, no CPT, ATP luminescence, 48 h | Potency, µM (titrated, usually from 46.2 µM), actives largely listed as inhibitors | actives 15% (n = 420,000); further: nearly all actives have a fitted effect of over 55% in size
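Readout: luminescence from CellTiter-Glo after 30 min in the dark at RT. Cells: DT40 Tdp1-/- with stable hTDP1, 400/well. Exposure: compounds alone, ≥48 hr, 37 °C.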
IL1B secr inh: inhibitors of inflammasome signaling (IL-1 beta secretion). THP-1 LPS/ATP IL-1B secretion, AlphaLISA, 16 h; stronger effect = lower value. activity change, % at 57.5 µM. actives 4.7% (n = 360,000); in the data active means activity change below about -50%; inconclusive means mostly about -30% to -49%
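Secreted IL-1B measured by AlphaLISA bead assay after 16 h compound exposure of THP-1 cells; compounds (final up to 57.5 uM) added 1 h before LPS (250 ng/mL) and ATP (1.25 mM) stimulation; lower signal means less secretion.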
DT40 TDP1 CPT: growth inhibition of DT40 Tdp1-/-;hTDP1 cells with camptothecin (screen for TDP1 inhibitors); chicken DT40 Tdp1-/-;hTDP1 cells + 20 nM CPT, ATP luminescence, 48 h; Potency, µM (highest dose often 46.2 µM), actives largely listed as inhibitors; actives 12% (n = 420,000); further: nearly all actives have a fitted effect of over 55% in size
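Chicken DT40 Tdp1-/- cells complemented with human TDP1, 400 cells/well, exposed to compounds plus 20 nM camptothecin for at least 48 h at 37 C; viability read as ATP content by CellTiter-Glo luminescence.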
Large screens that a line does not name were inactive; ! = a repeat was not active. Unless noted, the call rests on the fitted dose curve; in most records, active means well fitted curve in the direction sought with a large enough effect; inconclusive means small, poorly fitted or top-dose-only effect, or another doubt; inactive means no such curve, though single readings can be large; an effect the other way counts as inactive or inconclusive.

Cc1ccc(NC(=O)CCNC(=O)c2ccccc2Cl)cc1S(=O)(=O)N1CCOCC1	none
O=C(NCCc1c[nH]c2ccccc12)C1CCN(S(=O)(=O)c2ccc(F)cc2)CC1	none
COC(=O)c1cc(S(=O)(=O)N2CCC(C)CC2)cn1C	none
O=C(COc1ccc([N+](=O)[O-])cc1)Nc1nc2c(s1)CCCC2	none (no result: HT1080 IDH1KD tx, HT1080NT lethal, IL1B secr inh)
O=C1CSC2(C(=O)N(Cc3ccccc3)c3ccccc32)N1c1ccc(Cl)cc1 (configuration not stated)	DT40 TDP1 no CPT 21µM, DT40 TDP1 CPT 16µM (no result: HT1080 IDH1KD tx, HT1080NT lethal, IL1B secr inh)
COc1ccccc1N1CCN(S(=O)(=O)c2ccc(-c3cnc(C4CC4)o3)cc2)CC1	DT40 TDP1 no CPT 21µM, DT40 TDP1 CPT inconclusive
Cc1ccccc1C(OCCN(C)C)c1ccccc1 (configuration not stated)	DT40 TDP1 no CPT inconclusive, DT40 TDP1 CPT 23µM!
CCOc1cc(C(=O)NC)cc(Br)c1OC	none
Cc1cc2c3c(c1)C(C)CC(C)(C)N3C(=O)C2=O (configuration not stated)	DT40 TDP1 no CPT inconclusive, DT40 TDP1 CPT 23.1µM
CC(C)(C)C(=O)Cn1nnc(-c2ccc(C(F)(F)F)cc2)n1	DT40 TDP1 no CPT inconclusive
COCCOC(=O)C(C#N)c1nc2ccccc2nc1N1CCCC1 (configuration not stated)	none
CCOc1ccc(NC(=O)c2ccc(NC(=S)NC3CCCCC3)cc2)cc1	HT1080 IDH1KD tx inconclusive, DT40 TDP1 no CPT inconclusive, DT40 TDP1 CPT 21µM
CCCc1cc(=O)[nH]c(Nc2ccccc2O)n1	none (no result: HT1080 IDH1KD tx, HT1080NT lethal, IL1B secr inh)
COc1cc(NC(=O)c2cc3cccc(OC)c3o2)cc(C(=O)Nc2cccc(C(F)(F)F)c2)c1	HT1080NT lethal inconclusive, DT40 TDP1 no CPT 5.2µM, DT40 TDP1 CPT 6.5µM
CCOC(=O)C1Oc2ccccc2C(c2ccoc2)=C1C(=O)OC (configuration not stated)	DT40 TDP1 no CPT inconclusive, DT40 TDP1 CPT inconclusive
CCCN(S(=O)(=O)c1ccc(OCC)cc1)S(=O)(=O)c1cccs1	DT40 TDP1 no CPT inconclusive
COc1ccc(NC(=O)Cn2nc(C)c3c(C)n(-c4ccccc4)nc3c2=O)cc1OC	none (no result: HT1080 IDH1KD tx, HT1080NT lethal, IL1B secr inh)
O=C(COC(=O)c1ccc(O)cc1)Nc1ccc2c(c1)OCO2	DT40 TDP1 no CPT 12µM, DT40 TDP1 CPT inconclusive
CCCCC(=O)NC(Nc1nc(C2CC2)cs1)(C(=O)OCC)C(F)(F)F (configuration not stated)	DT40 TDP1 no CPT inconclusive, DT40 TDP1 CPT inconclusive
CCn1c(C(=O)N2CCC(C(=O)NCCc3ccc(C)cc3)CC2)cc2sccc21	DT40 TDP1 no CPT 20.6µM, DT40 TDP1 CPT 16.4µM (no result: HT1080 IDH1KD tx, HT1080NT lethal, IL1B secr inh)
O=C1C(SCCO)=C(SCCO)C(=O)c2ccccc21	HT1080 IDH1KD tx inconclusive, DT40 TDP1 no CPT 0.164µM, IL1B secr inh -54.4, DT40 TDP1 CPT 0.0517µM
Cc1ccc(NC(=O)c2cc(S(=O)(=O)NCCC3=CCCCC3)ccc2F)cc1	DT40 TDP1 no CPT inconclusive, IL1B secr inh -65, DT40 TDP1 CPT inconclusive
CCOC(=O)c1c(N)sc(-c2ccccc2)c1C	HT1080 IDH1KD tx inconclusive, DT40 TDP1 no CPT inconclusive, IL1B secr inh inconclusive, DT40 TDP1 CPT inconclusive
Cc1noc(C)c1C(=O)N1CCC2(CC1)CCN(c1cccc(-c3ccccc3)c1)CC2	DT40 TDP1 no CPT 4.6µM, DT40 TDP1 CPT inconclusive (no result: HT1080 IDH1KD tx, HT1080NT lethal, IL1B secr inh)
CC(C)NC(=O)CSc1nnc(-c2ccc(F)cc2)c2ccccc12	none
Cc1ccc(NC(=O)CN2CCCC2c2cccn2C)cc1C (configuration not stated)	DT40 TDP1 no CPT inconclusive
COc1ccc(CCNC(=O)CC(c2ccccc2)c2cc(C)ccc2O)cc1OC (configuration not stated)	DT40 TDP1 no CPT 13µM, DT40 TDP1 CPT 26µM
Nc1ncc(S(=O)(=O)NCc2ccccc2)cn1	none (no result: HT1080 IDH1KD tx, HT1080NT lethal, IL1B secr inh)
Cc1ccc(C(=O)c2ccccc2C(=O)O)c(O)c1	none
CCC(C)NC(=O)c1sc2nc(C)c(C(=O)Nc3ccc(C)cc3C)c(-c3ccc(NC(C)=O)cc3)c2c1N (configuration not stated)	DT40 TDP1 no CPT inconclusive, DT40 TDP1 CPT 21µM (no result: HT1080 IDH1KD tx, HT1080NT lethal, IL1B secr inh)
O=C(NC(=S)Nc1nc(-c2ccccc2)cs1)c1cccs1	none
Cc1ccc(-c2csc(N(C)C(=O)c3c(C)nn(-c4ccccc4)c3Cl)n2)cc1	DT40 TDP1 no CPT inconclusive, DT40 TDP1 CPT inconclusive
COc1cccc(OCCSc2nc3ccccc3n2CC(=O)N2CCOCC2)c1	none (no result: HT1080 IDH1KD tx, HT1080NT lethal, IL1B secr inh)
Cc1ccn2c(NC3CCCCC3)c(-c3ccc(C)o3)nc2c1	HT1080NT lethal inconclusive, DT40 TDP1 no CPT 11µM, DT40 TDP1 CPT 16µM (no result: IL1B secr inh)
c1ccc(-c2nccc(-c3ccco3)n2)nc1	DT40 TDP1 no CPT inconclusive, DT40 TDP1 CPT inconclusive
Cc1cc(N/N=C/c2ccc(O)cc2)nc(NS(=O)(=O)c2ccccc2)n1	DT40 TDP1 no CPT inconclusive
Cc1cc(C)c2nc(N3CCC(C(=O)NCCCN4CCCCC4)CC3)sc2c1	HT1080 IDH1KD tx 18.4µM, HT1080NT lethal 23.1µM, DT40 TDP1 no CPT inconclusive, DT40 TDP1 CPT inconclusive
CN(C)c1ccc(CN2CCC(C(N)=O)CC2)cc1	none
Cc1ccccc1CN1CCN(C(=O)c2cc(-c3ccncc3)nc3ccccc23)CC1	DT40 TDP1 no CPT 12µM, DT40 TDP1 CPT 21µM
CN(CCc1ccccc1)C(=O)c1ccc(NC(=O)Cc2cccc(NC(=O)C3CCN(C(=O)C4CCCC4)CC3)c2)cc1	DT40 TDP1 no CPT 9.2µM, DT40 TDP1 CPT inconclusive
O=C(/C=C/c1ccc(Br)cc1)c1ccc(NC2=NCCCS2)cc1	HT1080 IDH1KD tx inconclusive, HT1080NT lethal inconclusive, DT40 TDP1 no CPT inconclusive, IL1B secr inh -65, DT40 TDP1 CPT 9.2µM
CC1CCCCC1NC(=O)c1cc2c(=O)n3ccccc3nc2n1C (configuration not stated)	DT40 TDP1 no CPT 16µM, DT40 TDP1 CPT 23µM
Cc1ccc(C)c(N(C(=O)Cn2nnc(-c3cccs3)n2)C(C(=O)NC2CC2)c2ccc(C)o2)c1 (configuration not stated)	DT40 TDP1 no CPT 11µM, DT40 TDP1 CPT inconclusive
Cc1ccc(C)c(NC(=O)CCC(=O)OC(C(=O)c2ccccc2)c2ccccc2)c1 (configuration not stated)	none
CCS(=O)(=O)N1N=C(c2ccccc2)CC1c1ccc2nccnc2c1 (configuration not stated)	DT40 TDP1 no CPT 10µM, DT40 TDP1 CPT inconclusive
COC(=O)[C@@H](NC(=O)NC1CCCCC1C)C(C)C (some centres not stated)	none
CC(C(=O)N1CCc2ccccc21)N(C)CC(=O)Nc1ccccc1Cl (configuration not stated)	DT40 TDP1 no CPT inconclusive, DT40 TDP1 CPT inconclusive
Cc1ccc(S(=O)(=O)N2CC(=O)Nc3ccccc32)c(C)c1NS(C)(=O)=O	DT40 TDP1 CPT inconclusive
COc1ccc2oc(-c3ccc(C)c(NC(=O)c4ccc(N5CCOCC5)c([N+](=O)[O-])c4)c3)nc2c1	DT40 TDP1 no CPT inconclusive
